From PubChem BioAssay AID1347076 (National Center for Advancing Translational Sciences (NCATS), 2019)
About 13,000 (3.2%) of roughly 400,000 compounds were called active. Inconclusive results (about 18%) are left out. Calls come from the whole dose curve; as a rule, active = well fitted cell-killing curve with a large enough effect; inconclusive = small, poorly fitted or top-dose-only effect, or effect the other way; inactive = flat fitted curve, though single readings scatter. The full list was thinned out, with actives kept by preference.

Experiment: qHTS assay for MDR1-selective chemotherapeutics: Primary screen using the drug-selected MDR subline cells KB-V1; note: nearly all actives have a fitted effect of over 60% in size
Conditions: KB-V1 MDR cells viability, CellTiter-Glo, 72 h; series mostly up to 46.1 µM; activity change, negative = cytotoxicity: at the top concentration
Summary of the method: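 Readout: CellTiter-Glo luminescence, 10 min after addition. Cells: KB-V1 MDR subline, 72 h at 37 degrees C with compound. Analysis: corrected, normalized data fitted to concentration-effect curves.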
% is set by controls: 0 for no effect and ±100 for the full control effect; potency is the fitted concentration of half-maximal effect.

SMILES | activity change, negative = cytotoxicity | Potency
COc1ccc(F)cc1S(=O)(=O)NCC(c1ccc2c(c1)OCO2)N1CCN(C)CC1 (centres undefined) | 8.77% (inactive) | –
CC1(C(=O)NCc2ccc3c(c2)OCO3)CCN1C(=O)Cc1cccc2ccccc12 (centres undefined) | 2.6% (inactive) | –
COc1ccc(NC(=O)C2(C)Cc3c(-c4cccc(NC(C)=O)c4)ccnc3O2)cc1OC (centres undefined) | -7.13% (inactive) | –
O=C(CCc1ccccc1)NCc1ccc2c(c1)CCN2C(=O)c1ccccc1 | 17.5% (inactive) | –
CC(OC(=O)c1ccc([N+](=O)[O-])cc1)C(=O)NCC1CCCCC1 (centres undefined) | 1.1% (inactive) | –
CNC(=O)c1ccc(-c2nc(CN3CCc4ccccc43)c(C)o2)cc1 | -20.6% (inactive) | –
S=C(NCc1ccc(Cl)cc1)NC12CC3CC(CC(C3)C1)C2 | – | 16.4 µM (active)
COc1ccc(NC(=O)c2nc(-n3nc(C)cc3C)ccc2Cl)cc1Cl | -16.4% (inactive) | –
O=C1NC(Cc2ccccc2)c2nc3ccc(Br)cc3c(=O)n2-c2cc3ccccc3cc21 (centres undefined) | -22.4% (inactive) | –
CN1CCN(C2Cc3ccc(Cl)cc3Sc3ccc(F)cc32)CC1 (centres undefined) | – | 16.4 µM (active)
CCc1ccccc1NC(=O)/C(=C/c1ccccc1)c1ccccc1 | -26.7% (inactive) | –
CC(=O)Nc1ccc(Nc2cc(C)nc(Nc3ccc(NC(C)=O)cc3)n2)cc1 | 0.471% (inactive) | –
CSc1ncnc2c1ncn2CCCNCC1CCCCC1 | -20.3% (inactive) | –
CCCCn1nnnc1C(c1cccc(OC)c1OC)N1CCN(C/C=C/c2ccccc2)CC1 (centres undefined) | 14.1% (inactive) | –
Cc1nc2sc(C)c(C)n2c(=O)c1S(=O)(=O)NCCc1ccc(Cl)cc1 | 0% (inactive) | –
CCn1cc(C(=O)N(C)Cc2ccccc2)c(=O)c2cc(S(=O)(=O)N3CCCCCC3)ccc21 | 0% (inactive) | –
CCCNC(=O)C[C@@H]1CC[C@@H]2[C@H](COC[C@H](O)CN2C(=O)c2cc(Cl)cc(Cl)c2)O1 | -2.38% (inactive) | –
CC1=NCCN1S(=O)(=O)c1cccc([N+](=O)[O-])c1 | 20.1% (inactive) | –
COC(C(=O)Nc1ccc(C(C)=O)cc1)c1ccccc1 (centres undefined) | -10.6% (inactive) | –
CC1(C(=O)Nc2ccccc2Br)CCN1C(=O)CC1CC1 (centres undefined) | 4.78% (inactive) | –
O=C(COc1cccnc1[N+](=O)[O-])Nc1ccc(Cl)cc1F | 4.4% (inactive) | –
O=C(Nc1cccc2ccccc12)NC1CC1 | 11.2% (inactive) | –
CCOC(=O)C1=CCC2C(=O)N(Cc3ccccc3)C(=O)C12 (centres undefined) | 11.2% (inactive) | –
CCOC(=O)N1CCC(NC(=O)c2ccc3nc(N4CCOCC4)sc3c2)CC1 | – | 3.66 µM (active)

SMILES | activity change, negative = cytotoxicity | Potency
CN(Cc1cccnc1)C(=O)c1cc(COc2ccc3ncccc3c2)on1 | – | 5.17 µM (active)
CCc1nc2c(OCCOc3ccc(F)cc3)cccn2c1N(C)C(=O)c1ccccc1F | -15.3% (inactive) | –
Cc1cccc(-n2ccnc2SCC(=O)Nc2cccc3ccccc23)c1C | 17% (inactive) | –
O=C1Nc2ccccc2NC(c2ccc3c(c2)OCO3)=C1N(Cc1ccc(F)cc1)C(=O)c1ccco1 | 0% (inactive) | –
C[C@H](O)[C@@H]1C(=O)N2CCc3c([nH]c4ccccc34)[C@@H]2C[C@@H]1N(C)C(=O)Nc1ccc(F)cc1 | 0.0676% (inactive) | –
CN(C)c1ccc(C(CNS(=O)(=O)c2cc(F)ccc2F)N2CCOCC2)cc1 (centres undefined) | 4.28% (inactive) | –
S=C(NCC1CCCO1)N1CCN(c2ccc(Cl)c(Cl)c2)CC1 (centres undefined) | – | 7.31 µM (active)
OC[C@H]1O[C@@H](c2nc(-c3nc(-c4ccc(F)cc4)no3)cs2)[C@H](O)[C@@H](O)[C@H]1O | -0.61% (inactive) | –
O=C(Nc1ccc2c(c1)OCCO2)C1c2ccccc2OCC(=O)N1Cc1ccccn1 (centres undefined) | 0% (inactive) | –
O=C(c1ccc(S(=O)(=O)N2CCCC2)cc1)N1CCN(c2ccccc2F)CC1 | -7.58% (inactive) | –
NCCCCC(C(=O)O)N(C(=O)OCc1ccccc1)C(=O)OCc1ccccc1 (centres undefined) | -3.19% (inactive) | –
O=C(CCSc1ccccc1)N1CCN(c2ccccc2F)CC1 | -18.4% (inactive) | –
CN(C)C(=O)c1cccc(-c2cnc3sc(NCc4ccc5c(c4)OCO5)nn23)c1 | -22.9% (inactive) | –
C=CC[n+]1c(-c2ccc(C)cc2)csc1NNC(=O)Nc1ccccc1 | – | 14.6 µM (active)
CC(NC(=O)c1ccc(N2CCNCC2)c([N+](=O)[O-])c1)C12CC3CC(CC(C3)C1)C2 (centres undefined) | -12.3% (inactive) | –
COc1ccc(CN(C)C(=O)CC(c2ccccc2)c2ccccc2)cc1 | -6.46% (inactive) | –
O=C(OCC(=O)N1CCCCCC1)c1ccc(Br)c(S(=O)(=O)N2CCOCC2)c1 | -25% (inactive) | –
COc1ccc(NC(=O)CCC(=O)Nc2cc(OC)c(NC(=O)c3ccco3)cc2OC)c(OC)c1 | -11.7% (inactive) | –
O=S(=O)(/N=C(/Nc1ccccn1)c1ccccc1)c1ccc(Cl)cc1 | – | 14.6 µM (active)
COc1ccc(C2CC(=O)N(Cc3ccccc3C)c3c2c(C)nn3-c2nc(C)cc(C)n2)c(OC)c1 (centres undefined) | -1.08% (inactive) | –
Cc1cccc(S(=O)(=O)N(C)C[C@H]2OCc3cnnn3CCCC(=O)N([C@@H](C)CO)C[C@H]2C)c1 | 6.43% (inactive) | –
Cc1cc(=O)oc2cc(OCC3CC(c4ccccc4Cl)=NO3)ccc12 (centres undefined) | – | 1.16 µM (active)
C[C@@H]1CN([C@@H](C)CO)C(=O)CCCn2nncc2CO[C@@H]1CN(C)S(=O)(=O)c1ccc(-c2ccccc2)cc1 | 1.41% (inactive) | –
COc1ccc(NC(=O)CCC(=O)N2CCN(S(=O)(=O)c3ccc(C)cc3)CC2)c(OC)c1 | -3.16% (inactive) | –

SMILES | activity change, negative = cytotoxicity | Potency
CCOC(=O)C1(S(=O)(=O)c2ccc(Cl)cc2)CCN(Cc2ccccc2)CC1 | – | 20.6 µM (active)
CCCCCNC(=O)C(c1ccc(OC)cc1)n1c(=O)c(-c2ccccc2)nc2ccccc21 (centres undefined) | -20.4% (inactive) | –
Fc1ccc2c(c1)C(c1cccnc1)=NNC(c1cccs1)=N2 | – | 11.6 µM (active)
Nc1cc(C(F)(F)F)ccc1N1CCOCC1 | – | 20.6 µM (active)
C=CCNC(=O)c1ccccc1NC(=O)c1ccc(Cl)c(S(=O)(=O)Nc2cccc(C)c2C)c1 | – | 2.91 µM (active)
O=C(Cn1nnc(-c2ccccc2)n1)NC(=O)NC1CCCC1 | -1.79% (inactive) | –
COc1ccc(/C=C2\SC(=S)N(CCC(=O)N3CCOCC3)C2=O)cc1OC | 12.8% (inactive) | –
CC1(C(=O)NS(=O)(=O)c2cccc(OC(F)F)c2)CCN1C(=O)COc1ccc(Cl)cc1 (centres undefined) | 3.1% (inactive) | –
COCCCn1c(=O)/c(=C/c2ccccc2OC(C)C)s/c1=C(\C#N)C(=O)Nc1ccc(C(=O)O)cc1 | -5.04% (inactive) | –
CCNC(=S)Nc1ccc2c(c1)c(=O)n(C)n2Cc1ccc(Cl)cc1 | -0.147% (inactive) | –
CC(C)(C)C(=O)Nc1ccc(-c2cn3cccnc3n2)cc1 | 1.27% (inactive) | –
O=S1(=O)CC(N2CCN(c3ccccn3)CC2)CN1Cc1ccc(F)cc1 (centres undefined) | -24.7% (inactive) | –
CC(C)c1ccc(NC(=O)CN(C)S(=O)(=O)c2ccc3c(c2)c(=O)n(C)c(=O)n3C)cc1 | -2.65% (inactive) | –
CN1CCN(C(=O)CCc2nc(-c3ccc(Cl)cc3)no2)CC1 | -19% (inactive) | –
Oc1ccc(-c2nc3ccccc3nc2-c2ccc(O)cc2O)c(O)c1 | 8.6% (inactive) | –
CCn1c(COc2c(C)cccc2C)nnc1SCc1nc2ccccc2c(=O)[nH]1 | -6.81% (inactive) | –
COc1ccc(NC(=O)CN2C(=O)NC(C)(c3ccccc3)C2=O)cn1 (centres undefined) | 19% (inactive) | –
CCN(CC)C(=O)CN(c1cccc(OC)c1)S(=O)(=O)c1ccc(C)cc1 | -18.1% (inactive) | –
C[C@@H]1CN([C@H](C)CO)C(=O)CCCn2cc(nn2)CO[C@H]1CN(C)S(C)(=O)=O | -10.7% (inactive) | –
Cc1cccc(C(=O)Nc2ccc(-c3nc4ccccc4s3)c(C)c2)c1 | 17.3% (inactive) | –
O=c1oc2c(CN3CCCCC3)c(O)ccc2c2c1CCCCC2 | – | 5.8 µM (active)
COc1ccc(C(=O)Nc2cccc(NC(=O)c3ccc(OC)cc3OC)n2)c(OC)c1 | -11.6% (inactive) | –
CS(=O)(=O)Nc1ccc(C(=O)N2CCCC2)cc1 | -3.08% (inactive) | –
CCOc1cccc(-c2nnc(SCC(=O)NC3CC3)n2C)c1 | 15.3% (inactive) | –

SMILES | activity change, negative = cytotoxicity | Potency
CCN(Cc1ccncc1)C(=S)Nc1ccccc1C | 12.6% (inactive) | –
COC(=O)c1cc(NC(=O)c2cc(C(C)(C)C)nn2Cc2cccc(C)c2)ccc1N1CCOCC1 | – | 8.2 µM (active)
Clc1ccccc1Nc1nc(NCc2cccs2)nc2ccsc12 | -0.485% (inactive) | –
O=C(Nc1cccc2ccccc12)N1CCN(Cc2ccc3c(c2)OCO3)CC1 | – | 16.4 µM (active)
CCOC(=O)c1sc(NC(=O)C(CC)Sc2nccn2C)nc1C (centres undefined) | -18.2% (inactive) | –
Cc1ccc(NC(=O)CC2C(=O)N(Cc3ccccc3)C(=S)N2NC(=O)c2cccc(F)c2)c(C)c1 (centres undefined) | – | 4.11 µM (active)
COc1cccc(C(=O)Nc2ccc(N3CCCC3)cc2)c1 | – | 5.8 µM (active)
Cc1ccc(-c2nnc3ccc(SCC(N)=O)nn23)cc1 | -16.7% (inactive) | –
COc1ccc(-n2nnnc2SCC(=O)c2ccc(OC)c(OC)c2)cc1 | – | 18.4 µM (active)
COc1ccc(-c2noc(CSc3nc(C)cc(=O)[nH]3)n2)cc1OC | 0% (inactive) | –
CCOC(=O)N1CCN(C(=O)C[C@@H]2C[C@@]3(C(=O)OC)CC(C)(C)CC=C3N(Cc3ccco3)C2=O)CC1 | -19.3% (inactive) | –
CCC1(C)Cc2c(sc3nc4n(c(=O)c23)CCCS4)CO1 (centres undefined) | 0% (inactive) | –
CCCNC(=O)C1(C)CCN1C(=O)Cc1ccc(-c2ccccc2)cc1 (centres undefined) | -9.32% (inactive) | –
CCOc1ccc(NC(=O)Nc2cc(C)ccc2OC)cc1 | – | 14.6 µM (active)
CCn1cc(C(=O)NCCc2ccccc2)c(=O)c2cc(S(=O)(=O)N3CCCCCC3)ccc21 | – | inactive
CC[C@@H]1CC2=C(C(=O)OC(C)(C)O2)[C@@H](CC)O1 | 2.71% (inactive) | –
COc1ccc(C(=O)ON=C2c3ccccc3-c3ccccc32)cc1OC | -13.7% (inactive) | –
Cc1cc(C)cc(-n2ccnc2SCC(=O)Nc2nc3ccccc3s2)c1 | -4.98% (inactive) | –
COC(=O)C[C@H]1C[C@@H]2c3cc(N(C)C)ccc3O[C@@H]2[C@H](CO)O1 | 12% (inactive) | –
CCN(CC)S(=O)(=O)c1ccc2c(c1)c(=O)c(C(=O)N1CCN(c3cccc(Cl)c3)CC1)cn2C | 21.8% (inactive) | –
CCCCNC(=O)OC1CC2CC1[C@H]1CCCCN1C2=O (some centres undefined) | -12.4% (inactive) | –
COc1ccc(NS(=O)(=O)c2ccc(C(=O)Nc3c(C)n(C)n(-c4ccccc4)c3=O)cc2)cc1 | 0% (inactive) | –
